In PubChem BioAssay AID651871 (Sanford-Burnham Center for Chemical Genomics, 2012) one finds activity (protection/inhibition) data, which are given here for one molecule.

The assay concerns HL-1. Put plainly: protection of cardiomyocytes from stress damage, SAR follow-up, cell-based, panel, H9c2 and HL-1, ATP luminescence, set 2 (AID 651871).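 Further: cells exposed to stressor for 2 h before ATP readout; reference of the scale not given here.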 The settings on record: H9c2/HL-1 cardiomyocytes, 2-deoxyglucose stress, with 2-deoxyglucose, run 14, at 39.5 µM (top of the series).

The molecule `COc1ccc2c(c1OC)C(=O)N1c3ccccc3C(=O)N(Cc3cccc(Cl)c3Cl)C21` (stereo unspecified) gave an activity (protection/inhibition) of 31.8%.
